Assay outcomes from PubChem.
hcDAF-12 act – H. contortus DAF-12 activation, primary screen; HEK293 hcDAF-12 lit1-tk-luc reporter, luminescence; 0% DMSO, 100% Δ7-dafachronic acid; activation, % at 6.8 µM; hit rate 1.4% among 370,000; AID 652067;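 active = activation above the mean of all tested compounds plus 3 SD, cut at about 5.5% in these data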;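 also: 100% = response to 3 µM Δ7-dafachronic acid high control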
hgDAF-12 ag – hgDAF-12 agonism, primary luciferase screen | HEK293 GAL4-hgDAF12 UAS-luciferase reporter, agonist luminescence; normalized to butyrate control | activation, % at 6.8 µM | hit rate 1.8% among 370,000;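 active = activation above a cutoff set at the mean of all screened compounds plus 3 SD, cut at about 10% in these data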;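 also: 0% = DMSO wells and 100% = sodium butyrate wells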
DAX1 inh-1 – inhibits human nuclear receptor DAX1; P51843; HEK293 Gal4-DAX1 luciferase reporter, luminescence; inhibition, % at 6.75 µM; hit rate 0.99% among 340,000;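 active = inhibition above the mean over all tested compounds plus 3 SD, cut at about 4.2% in these data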;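 also: 0% = DAX1-transfected cells with DMSO and 100% = empty-vector control cells with DMSO; inhibition shows as a rise in luminescence from relieved DAX1 repression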
Target sequence (P51843 207-470 limits assumed): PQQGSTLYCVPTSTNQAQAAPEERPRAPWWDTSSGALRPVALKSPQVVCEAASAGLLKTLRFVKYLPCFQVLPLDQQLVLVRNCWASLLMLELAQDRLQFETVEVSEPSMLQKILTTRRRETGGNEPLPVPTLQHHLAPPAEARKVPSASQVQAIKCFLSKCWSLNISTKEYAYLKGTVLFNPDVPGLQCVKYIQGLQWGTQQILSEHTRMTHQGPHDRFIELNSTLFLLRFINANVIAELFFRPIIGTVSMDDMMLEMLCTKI
ssDAF12 agonist – activators of S. stercoralis DAF-12 nuclear receptor | HEK293 ssDAF-12/GRIP1 lit1-tk-luc reporter, luminescence; % of 3 µM dafachronic acid response | activation, % at 6.8 µM | hit rate 1% among 370,000 | AID 652126;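 active = activation above the mean over all tested compounds plus 3 SD, cut at about 0.9% in these data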;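 also: 0% = DMSO-only wells and 100% = 3 µM delta7-dafachronic acid wells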
DAX1 inh-2 – inhibitors of DAX1 repression of SF-1 activated StAR promoter; HEK293T StAR-luciferase reporter, SF-1/DAX-1 repression relief; inhibition, % at 6.8 µM; hit rate 1.1% among 370,000;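 active = inhibition above the mean over all tested compounds plus 3 SD, cut at about 3.6% in these data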;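 also: 0% = DAX-1 cells with DMSO and 100% = cells lacking DAX-1 with DMSO; higher inhibition means more luminescence from relief of DAX-1 repression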
* hit, by the source's call; x = no result given. The list is not random: actives were taken first. Their share in the collection is about 4.1%.

SMILES	hcDAF-12 act	hgDAF-12 ag	DAX1 inh-1	ssDAF12 agonist	DAX1 inh-2
COC(=O)C[C@@H]1CC[C@@H]2[C@H](COc3ccc(NC(=O)c4cccc(OC)c4)cc3C(=O)N2C)O1	-1	-2	x	-1	0
O=C(NCCCN1CCc2ccccc2C1)C1CCN(S(=O)(=O)N2CCCC2)CC1	5.8*	1	-1	0	0
Cc1ccc(S(=O)(=O)N2CCCC2C(=O)N2CCN(c3ccccc3)CC2)cc1 (centres undefined)	-3	-3	x	-1	-1
O=C(CSc1ccc(Br)cc1)NC1CCCCCC1	0	3	0	1.9*	0
Cc1ccc2nc(C3CCCCC3)c(CC(C)(C)C)n2c1	0	-1	x	0	0
O=C(N[C@H](Cc1ccccc1)C(=O)NCCN1CCOCC1)[C@H]1O[C@@H](n2ccc(=O)[nH]c2=O)[C@H](O)[C@@H]1O	-1	0	x	0	0
CCC1(c2ccc(Cl)cc2)NC(=S)N(c2ccc(C)cc2)N1 (centres undefined)	6.2*	11*	0	1	1
Cc1cc(NCCCN2CCOCC2)n2ncc(-c3ccccc3)c2n1	6.0*	11*	2	1.3*	3
COc1nc(OC)nc(N2CCC(C(=O)NCc3ccccc3OC)CC2)n1	-2	4	x	0	0
COc1ccc(Cc2nc(-c3ccccc3)no2)cc1	1	13*	0	-1	1
O=C(CCS(=O)(=O)c1cccs1)NC1CCCCCC1	1	12*	2	0	1
COc1ccccc1-c1nc(COc2ccc(Cl)cc2Cl)no1	2	5	4.6*	0	1
Cc1cc(Br)cn2c(Cc3ccccc3)c(C3CCCCC3)nc12	2	2	x	-1	0
CCC[C@H]1[C@@H](OC(=O)NCc2cccs2)CC[C@@]23CCCN2C(=O)CCC[C@@H]13	-1	1	x	-1	x
COc1ccc(C(=O)C2(C(=O)Nc3cc(C)cc(C)c3)CC(c3ccccn3)=NO2)cc1 (centres undefined)	1	7	x	-1	0
C[C@@H]1CN([C@@H](C)CO)C(=O)c2cc(Br)cnc2O[C@@H]1CN(C)C(=O)c1ccc(F)cc1	-1	0	x	-1	1
Cc1nnc(SCC(=O)N2CCOCC2)s1	-1	2	1	-1	0
CC(C)(C)n1nc(C2CC2)cc1NC(=O)Nc1ccccc1	0	-4	x	-1	0
O=C(COC(=O)/C=C/c1cccc(Cl)c1)Nc1ccc(N2CCOCC2)cc1	0	0	1	-1	-1
S=C(Nc1ccccc1Cl)N1CCC(c2ccccc2)C1 (centres undefined)	2	11*	4.6*	-1	2
O=P(C1=C(N2CCOCC2)/C(=C\c2ccccc2)CC1)(N1CCOCC1)N1CCOCC1	6.5*	0	0	-2	-1
C/C(=N\Nc1nc2c(s1)CCCC2)c1ccc(Cl)cc1	6.3*	6	2	0	0
COc1cccc(NC(=O)Nc2nc3ncccn3c2-c2ccc(C(F)(F)F)cc2)c1	-2	0	x	0	-1
Cc1ccc(-c2nc3sc4c(c3c(=O)n2N)CCCC4)cc1	5.8*	12*	2	0	3
c1coc(-c2nnc(-c3ccc4c(c3)OCO4)o2)c1	3	13*	x	0	3.7*
SMILES	hcDAF-12 act	hgDAF-12 ag	DAX1 inh-1	ssDAF12 agonist	DAX1 inh-2
CSc1ccccc1C(=O)Nc1nc2ccccc2[nH]1	6	10	1	0	3.8*
O=C(Nc1cccnc1)c1ccc(N2CCOCC2)c([N+](=O)[O-])c1	-1	0	1	-2	0
Cc1ccc(OCc2cc(C(=O)N3CCN(C4CCCC4)CC3)no2)cc1C	-1	4	2	-1	0
CC(=O)N1CCN2C(=O)C1CCCC(=O)c1cc(C(C)C)ccc12 (centres undefined)	-1	-2	1	-1	1
CC(=O)c1ccc(Nc2ccc(-c3ccccc3C)nn2)cc1	1	11*	2	0	2
O=C(Nc1ccccc1C(F)(F)F)NC1(C(=O)N2CCOCC2)CCCCC1	5.7*	2	0	0	2
COC(=O)C[C@@H]1CC[C@H]2[C@H](COc3ccc(NC(=O)C4CCC4)cc3C(=O)N2C)O1	-1	4	x	-1	0
COc1cccc(C(=O)NNC(=O)c2ccccc2)c1	5	6	2	1.4*	0
Fc1ccc(NC(=S)N2CCc3ccccc3C2)c(F)c1	3	1	5.6*	0	1
COc1cc(F)ccc1-c1csc(C(NC(C)=O)c2cccc(F)c2)n1 (centres undefined)	0	2	x	-1	4.2*
O=C1NC(=O)c2cc(NC(=O)C3CCCO3)ccc21 (centres undefined)	1	4	0	-2	0
O=C(Nc1ccccc1)Nc1ccccc1	1	12*	3	-1	3
Cc1cc2ccccc2n1CCNC(=O)c1ccccc1	4	1	-1	0	1
CCOC(=O)c1nc(-c2ccc(OC)c(OC)c2)cnc1C#N	4	-4	6.9*	-1	1
CCCCCCCCN1C(=O)[C@@H](CC(=O)NCCCCc2ccccc2)C[C@@]2(C(=O)OC)C1=C[C@H](COCc1ccccc1)O[C@@H]2C	0	5	x	0	1
Cc1ccc2nc(C(C)(C)C)c(Cc3ccsc3)n2c1	1	-1	x	0	-1
Nc1nonc1-n1nnc(C(=O)N/N=C/c2cccc(F)c2)c1CN1CCCCCC1	-1	1	4.7*	-2	0
O=C(Cn1c2[n+](c3ccc(C(F)(F)F)cc31)CCCCC2)Nc1ccccc1	5.9*	-1	0	0	0
O=C(N/N=C/c1cccnc1)c1cc(Br)ccc1O	2	12*	0	-1	1
COc1ccc(-c2noc(C3CCCN(C(=O)Nc4ccc(Cl)cc4)C3)n2)cc1 (centres undefined)	0	3	x	-1	-1
C=CCN1C(C(=O)OC)CN(Cc2cn(Cc3ccc(C)cc3)nn2)CCS1(=O)=O (centres undefined)	-1	-2	x	-1	0
Cc1ccc(C(=O)CC(=O)c2cc(Cl)ccc2O)cc1	3	9	2	1.1*	3
O=C(Nc1ccc2c(c1)OCO2)OC1CCC12CCC(c1ccccc1)CC2 (centres undefined)	3	6	x	-1	0
Cc1ccc(C(=O)Nc2ccc3c(c2)OCCO3)cc1	1	9	-4	0	1
C#CCN1C(=O)[C@]2(NCCc3c2[nH]c2ccc(OC)cc32)c2cc(F)ccc21	-2	2	x	-1	-1
CCN(CC)C(=O)CSc1nnc(-c2cccs2)o1	-2	6	x	-1	2
O=C(CN1CCCCCC1)Nc1cccc(NC(=O)CN2CCCCCC2)c1	-2	-1	4.5*	-2	0
O=C(CN1CCCCCC1)Nc1ccc([N+](=O)[O-])cc1Br	-1	3	-1	-1	0
